The supplement of paper PMC10849652
The full data set covers some 7,900 targets. This sample favours those with a hit. About 0.6% of all pairs of compound and target were hits.

Experiments:
Assay in all cases: log2 fold change, soluble protein after heating vs DMSO (PISA); higher = thermal stabilisation; K562 cells, 10 uM, 30 min; active = over 0.2 and 3.5 SD of the protein, either way, in both replicates (recomputed)
[1] = compound: COC1=CC=C(C=C1)CN2C=CC3=C2C=C(C=C3)C(=O)NO
In short: (§1)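 K562 cells at 2×10^6 cells/mL were given 10 μM compound for 30 min. Aliquots then went through 3 min of heating across 48°C-58°C, were pooled, and were extracted in PBS with 0.5% NP-40 at 4°C, and the supernatant after 21,000xg for 90 min was quantified by TMTpro 16plex LC-MS/MS with channel sums equalised. Thermal stability relative to control samples, from duplicates, is given as log2 fold change.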

filanesib = compound: CON(C)C(=O)N1N=C(c2cc(F)ccc2F)S[C@@]1(CCCN)c1ccccc1 [filanesib]
In short: as §1

zotarolimus = compound: CO[C@H]1C[C@@H]2CC[C@@H](C)[C@@](O)(O2)C(=O)C(=O)N2CCCC[C@H]2C(=O)O[C@H]([C@H](C)C[C@@H]2CC[C@H](n3cnnn3)[C@H](OC)C2)CC(=O)[C@H](C)/C=C(\C)[C@@H](O)[C@@H](OC)C(=O)[C@H](C)C[C@H](C)/C=C/C=C/C=C/1C [zotarolimus]
In short: as §1

idasanutlin = compound: COc1cc(C(=O)O)ccc1NC(=O)[C@@H]1N[C@@H](CC(C)(C)C)[C@](C#N)(c2ccc(Cl)cc2F)[C@H]1c1cccc(Cl)c1F [idasanutlin]
In short: as §1

alisertib = compound: COc1cc(Nc2ncc3c(n2)-c2ccc(Cl)cc2C(c2c(F)cccc2OC)=NC3)ccc1C(=O)O [alisertib]
In short: as §1

[2] = compound: COc1cc2nc(-c3cc(F)ccc3O)nc(N[C@@H]3CNC[C@H]3C(C)(C)O)c2cc1OC
In short: as §1

gefitinib = compound: COc1cc2ncnc(Nc3ccc(F)c(Cl)c3)c2cc1OCCCN1CCOCC1 [gefitinib]
In short: as §1

[3] = compound: COc1cccc2cc(-c3nc([C@H]4CC[C@H](C(=O)O)CC4)n4ncnc(N)c34)[nH]c12
In short: as §1

lapatinib = compound: CS(=O)(=O)CCNCc1ccc(-c2ccc3ncnc(Nc4ccc(OCc5cccc(F)c5)c(Cl)c4)c3c2)o1 [lapatinib]
In short: as §1

pictilisib = compound: CS(=O)(=O)N1CCN(Cc2cc3nc(-c4cccc5[nH]ncc45)nc(N4CCOCC4)c3s2)CC1 [pictilisib]
In short: as §1

Measured: log2 fold change

SUGP1 (UniProt Q8IWZ8)
Chain of UniProt Q8IWZ8 (Q8IWZ8 whole entry, looked up): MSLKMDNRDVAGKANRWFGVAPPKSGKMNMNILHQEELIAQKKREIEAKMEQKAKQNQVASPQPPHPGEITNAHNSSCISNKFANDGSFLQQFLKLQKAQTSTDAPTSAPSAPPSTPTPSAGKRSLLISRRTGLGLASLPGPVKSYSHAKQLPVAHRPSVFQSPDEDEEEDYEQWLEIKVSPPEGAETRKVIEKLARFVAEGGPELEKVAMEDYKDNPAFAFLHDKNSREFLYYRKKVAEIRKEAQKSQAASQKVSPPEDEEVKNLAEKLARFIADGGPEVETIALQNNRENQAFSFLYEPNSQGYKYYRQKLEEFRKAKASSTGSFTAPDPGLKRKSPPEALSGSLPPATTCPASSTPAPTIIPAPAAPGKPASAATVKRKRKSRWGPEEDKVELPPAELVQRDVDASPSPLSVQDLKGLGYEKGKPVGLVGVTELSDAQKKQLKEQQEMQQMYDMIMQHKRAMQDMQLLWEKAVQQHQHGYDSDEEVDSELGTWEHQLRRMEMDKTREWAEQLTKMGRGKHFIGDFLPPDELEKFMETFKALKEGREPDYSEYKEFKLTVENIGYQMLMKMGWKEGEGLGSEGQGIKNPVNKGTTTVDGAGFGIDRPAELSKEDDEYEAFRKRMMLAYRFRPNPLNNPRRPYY
inactive: [1] 0.027 | filanesib -0.01 | zotarolimus 0 | idasanutlin 0.026 | alisertib -0.038 | [2] -0.007 | gefitinib 0.055 | [3] -0.02 | lapatinib -0.046 | pictilisib 0.032

SRSF2 (UniProt Q01130)
inactive: [1] -0.071 | filanesib 0.118 | zotarolimus 0 | idasanutlin 0.123 | alisertib -0.076 | [2] -0.003 | gefitinib 0.038 | [3] 0.024 | lapatinib 0.039 | pictilisib 0.027

SSB (UniProt P05455)
inactive: [1] -0.036 | filanesib 0.049 | zotarolimus -0.063 | idasanutlin 0 | alisertib -0.046 | [2] -0.132 | gefitinib -0.016 | [3] -0.101 | lapatinib -0.031 | pictilisib -0.042

SLC9A6 isoform 2 (UniProt Q92581)
Chain of UniProt Q92581 (Q92581 whole entry, looked up): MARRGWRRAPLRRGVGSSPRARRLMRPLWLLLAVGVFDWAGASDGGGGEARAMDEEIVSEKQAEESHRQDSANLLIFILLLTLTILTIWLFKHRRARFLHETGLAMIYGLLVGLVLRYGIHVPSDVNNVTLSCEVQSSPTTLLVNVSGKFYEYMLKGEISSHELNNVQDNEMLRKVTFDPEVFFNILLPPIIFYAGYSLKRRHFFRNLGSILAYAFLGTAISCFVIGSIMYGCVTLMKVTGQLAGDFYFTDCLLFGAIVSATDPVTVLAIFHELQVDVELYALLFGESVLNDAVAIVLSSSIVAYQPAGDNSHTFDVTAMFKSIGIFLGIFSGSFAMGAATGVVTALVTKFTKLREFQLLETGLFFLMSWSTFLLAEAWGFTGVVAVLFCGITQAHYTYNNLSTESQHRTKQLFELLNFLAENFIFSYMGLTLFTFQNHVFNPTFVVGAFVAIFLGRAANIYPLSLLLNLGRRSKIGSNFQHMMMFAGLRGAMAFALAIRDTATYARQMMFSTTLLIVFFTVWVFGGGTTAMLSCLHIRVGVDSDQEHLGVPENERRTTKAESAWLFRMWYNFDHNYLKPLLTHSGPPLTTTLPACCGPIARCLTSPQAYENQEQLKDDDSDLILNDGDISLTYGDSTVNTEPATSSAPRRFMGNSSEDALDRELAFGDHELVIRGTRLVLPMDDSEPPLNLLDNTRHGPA
inactive: [1] -0.077 | filanesib -0.051 | zotarolimus -0.062 | idasanutlin -0.011 | alisertib -0.013 | [2] 0.062 | gefitinib -0.017 | [3] 0.071 | lapatinib 0.003 | pictilisib 0.129

THADA (UniProt Q6YHU6)
inactive: [1] 0.019 | filanesib -0.18 | zotarolimus -0.008 | idasanutlin -0.081 | alisertib -0.022 | [2] -0.03 | gefitinib -0.031 | [3] 0.014 | lapatinib 0.012 | pictilisib -0.014

SMCHD1 (UniProt A6NHR9)
inactive: [1] 0.043 | filanesib 0.008 | zotarolimus 0.123 | idasanutlin 0.062 | alisertib -0.005 | [2] -0.179 | gefitinib -0.078 | [3] -0.096 | lapatinib 0.002 | pictilisib 0.035

TANK (UniProt Q92844)
inactive: [1] 0.017 | filanesib 0.03 | zotarolimus -0.024 | idasanutlin 0.02 | alisertib -0.028 | [2] 0.097 | gefitinib -0.032 | [3] 0.048 | lapatinib -0.015 | pictilisib 0.027

SRSF7 (UniProt Q16629)
Chain of UniProt Q16629 (Q16629 whole entry, looked up): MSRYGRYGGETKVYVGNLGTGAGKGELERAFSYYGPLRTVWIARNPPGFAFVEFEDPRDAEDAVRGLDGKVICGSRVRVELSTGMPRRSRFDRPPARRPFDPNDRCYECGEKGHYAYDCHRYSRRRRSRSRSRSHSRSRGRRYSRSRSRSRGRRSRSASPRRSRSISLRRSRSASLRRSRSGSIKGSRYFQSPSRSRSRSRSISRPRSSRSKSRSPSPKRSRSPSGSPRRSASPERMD
inactive: [1] -0.089 | filanesib 0.422 | zotarolimus -0.015 | idasanutlin 0.327 | alisertib -0.114 | [2] -0.047 | gefitinib 0.084 | [3] 0.013 | lapatinib 0.1 | pictilisib -0.003

TM9SF4 (UniProt Q92544)
Chain of UniProt Q92544 (Q92544 whole entry, looked up): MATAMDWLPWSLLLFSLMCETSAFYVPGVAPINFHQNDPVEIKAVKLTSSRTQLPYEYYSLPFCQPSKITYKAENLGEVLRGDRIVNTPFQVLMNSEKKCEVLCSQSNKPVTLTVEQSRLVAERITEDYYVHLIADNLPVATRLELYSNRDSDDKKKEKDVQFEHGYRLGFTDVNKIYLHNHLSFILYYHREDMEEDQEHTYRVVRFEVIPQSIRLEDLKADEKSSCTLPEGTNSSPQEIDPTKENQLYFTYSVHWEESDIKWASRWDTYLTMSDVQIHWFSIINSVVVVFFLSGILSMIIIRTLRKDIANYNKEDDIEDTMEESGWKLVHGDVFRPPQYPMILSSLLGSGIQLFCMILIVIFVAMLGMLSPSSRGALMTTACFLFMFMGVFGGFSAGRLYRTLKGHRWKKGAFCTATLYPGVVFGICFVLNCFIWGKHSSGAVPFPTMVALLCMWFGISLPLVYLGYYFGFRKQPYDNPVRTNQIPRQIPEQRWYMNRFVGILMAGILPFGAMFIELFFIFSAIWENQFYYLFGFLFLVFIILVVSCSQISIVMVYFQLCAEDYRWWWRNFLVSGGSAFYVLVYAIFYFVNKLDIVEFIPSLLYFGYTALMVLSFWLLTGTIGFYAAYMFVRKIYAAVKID
inactive: [1] 0.048 | filanesib -0.04 | zotarolimus 0.036 | idasanutlin 0.004 | alisertib -0.031 | [2] -0.023 | gefitinib 0.086 | [3] 0.004 | lapatinib 0.274 | pictilisib -0.161

SNX6 (UniProt Q9UNH7)
inactive: [1] -0.036 | filanesib -0.187 | zotarolimus 0.02 | idasanutlin -0.01 | alisertib -0.035 | [2] -0.109 | gefitinib -0.123 | [3] 0.004 | lapatinib -0.055 | pictilisib -0.252

THYN1 (UniProt Q9P016)
Chain of UniProt Q9P016 (Q9P016 whole entry, looked up): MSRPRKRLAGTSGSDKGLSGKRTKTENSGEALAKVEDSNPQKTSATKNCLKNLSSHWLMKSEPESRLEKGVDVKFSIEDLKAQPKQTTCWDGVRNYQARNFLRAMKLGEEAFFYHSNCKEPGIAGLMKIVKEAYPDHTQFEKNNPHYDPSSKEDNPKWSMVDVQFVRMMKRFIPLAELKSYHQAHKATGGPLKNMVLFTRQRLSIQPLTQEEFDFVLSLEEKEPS
inactive: [1] -0.01 | filanesib -0.009 | zotarolimus 0.015 | idasanutlin -0.011 | alisertib -0.065 | [2] 0.035 | gefitinib 0.028 | [3] -0.007 | lapatinib -0.039 | pictilisib -0.032

SYF2 (UniProt O95926)
inactive: [1] -0.236 | filanesib 0.069 | zotarolimus -0.174 | idasanutlin 0.058 | alisertib -0.07 | [2] 0.191 | gefitinib -0.109 | [3] 0.02 | lapatinib -0.025 | pictilisib -0.092

SORT1 (UniProt Q99523)
Chain of UniProt Q99523 (Q99523 whole entry, looked up): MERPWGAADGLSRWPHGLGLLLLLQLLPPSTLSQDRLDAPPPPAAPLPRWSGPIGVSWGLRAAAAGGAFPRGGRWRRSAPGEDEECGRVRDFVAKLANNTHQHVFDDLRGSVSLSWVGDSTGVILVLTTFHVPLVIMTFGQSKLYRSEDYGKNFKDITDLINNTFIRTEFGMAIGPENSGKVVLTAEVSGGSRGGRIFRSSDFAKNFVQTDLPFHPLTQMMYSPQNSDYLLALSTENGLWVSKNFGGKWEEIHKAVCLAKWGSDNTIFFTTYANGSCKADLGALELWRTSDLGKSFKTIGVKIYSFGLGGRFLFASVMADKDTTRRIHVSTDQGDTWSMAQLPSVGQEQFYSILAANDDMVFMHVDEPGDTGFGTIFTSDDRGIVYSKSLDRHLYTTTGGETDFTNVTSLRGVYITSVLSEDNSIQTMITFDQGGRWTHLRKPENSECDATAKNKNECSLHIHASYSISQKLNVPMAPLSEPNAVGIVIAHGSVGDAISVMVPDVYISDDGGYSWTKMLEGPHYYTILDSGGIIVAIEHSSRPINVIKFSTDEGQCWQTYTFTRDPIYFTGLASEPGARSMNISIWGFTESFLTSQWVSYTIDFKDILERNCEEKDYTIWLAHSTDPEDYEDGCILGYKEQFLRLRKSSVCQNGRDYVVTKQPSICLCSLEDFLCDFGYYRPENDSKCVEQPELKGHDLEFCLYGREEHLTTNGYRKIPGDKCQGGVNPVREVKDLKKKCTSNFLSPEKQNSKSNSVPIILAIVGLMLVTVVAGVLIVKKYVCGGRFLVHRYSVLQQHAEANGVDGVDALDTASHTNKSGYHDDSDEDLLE
inactive: [1] 0.058 | filanesib -0.066 | zotarolimus 0.002 | idasanutlin 0.008 | alisertib -0.016 | [2] -0.032 | gefitinib 0.028 | [3] 0.056 | lapatinib 0.022 | pictilisib 0.003

TARBP1 (UniProt Q13395)
Chain of UniProt Q13395 (Q13395 whole entry, looked up): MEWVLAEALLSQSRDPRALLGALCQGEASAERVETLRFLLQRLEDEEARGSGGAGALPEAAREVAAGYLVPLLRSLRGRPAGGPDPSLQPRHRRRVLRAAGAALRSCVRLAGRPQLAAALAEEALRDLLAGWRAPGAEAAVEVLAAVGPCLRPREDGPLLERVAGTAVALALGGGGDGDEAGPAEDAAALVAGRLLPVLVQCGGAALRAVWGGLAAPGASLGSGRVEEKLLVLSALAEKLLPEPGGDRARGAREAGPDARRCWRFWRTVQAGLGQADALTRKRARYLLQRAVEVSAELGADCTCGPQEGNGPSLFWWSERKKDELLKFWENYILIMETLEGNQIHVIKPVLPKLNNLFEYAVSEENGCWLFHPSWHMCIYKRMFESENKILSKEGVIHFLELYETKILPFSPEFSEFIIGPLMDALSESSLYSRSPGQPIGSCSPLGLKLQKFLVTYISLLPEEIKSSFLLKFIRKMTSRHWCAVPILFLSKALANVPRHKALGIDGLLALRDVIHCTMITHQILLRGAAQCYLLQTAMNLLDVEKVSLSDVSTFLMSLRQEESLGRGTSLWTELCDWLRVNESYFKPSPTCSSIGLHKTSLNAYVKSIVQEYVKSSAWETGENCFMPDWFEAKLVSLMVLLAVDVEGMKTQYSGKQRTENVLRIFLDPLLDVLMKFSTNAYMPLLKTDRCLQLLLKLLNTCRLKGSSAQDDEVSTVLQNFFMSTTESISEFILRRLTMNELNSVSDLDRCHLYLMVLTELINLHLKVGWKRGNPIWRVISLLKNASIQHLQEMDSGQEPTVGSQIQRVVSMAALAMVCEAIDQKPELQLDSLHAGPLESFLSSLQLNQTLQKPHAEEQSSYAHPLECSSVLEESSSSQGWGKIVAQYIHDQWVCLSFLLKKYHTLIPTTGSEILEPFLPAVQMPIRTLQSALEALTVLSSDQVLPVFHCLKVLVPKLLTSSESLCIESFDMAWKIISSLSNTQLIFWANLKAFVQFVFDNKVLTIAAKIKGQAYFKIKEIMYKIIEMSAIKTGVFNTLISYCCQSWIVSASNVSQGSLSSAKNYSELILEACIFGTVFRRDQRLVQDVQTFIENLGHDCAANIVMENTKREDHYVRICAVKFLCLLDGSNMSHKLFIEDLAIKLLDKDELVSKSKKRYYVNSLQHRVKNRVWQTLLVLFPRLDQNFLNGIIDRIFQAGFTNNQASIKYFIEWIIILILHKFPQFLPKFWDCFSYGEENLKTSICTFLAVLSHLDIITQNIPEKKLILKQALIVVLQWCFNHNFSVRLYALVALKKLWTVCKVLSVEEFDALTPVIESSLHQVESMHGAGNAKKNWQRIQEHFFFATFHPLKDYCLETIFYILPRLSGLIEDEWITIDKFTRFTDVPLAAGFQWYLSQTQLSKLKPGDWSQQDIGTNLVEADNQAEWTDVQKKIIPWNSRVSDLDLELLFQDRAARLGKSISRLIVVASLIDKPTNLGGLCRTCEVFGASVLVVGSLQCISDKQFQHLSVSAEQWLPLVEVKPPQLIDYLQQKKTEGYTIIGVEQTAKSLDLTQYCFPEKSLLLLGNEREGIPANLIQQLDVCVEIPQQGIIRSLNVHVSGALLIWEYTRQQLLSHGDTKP
inactive: [1] -0.036 | filanesib -0.077 | zotarolimus 0.105 | idasanutlin -0.027 | alisertib 0.096 | [2] 0.049 | gefitinib -0.026 | [3] -0.019 | lapatinib -0.015 | pictilisib -0.078
